The list is not random: actives were taken first. Their share in the collection is about 3.6%.
BoNT A protease: blocks Botulinum neurotoxin A light chain protease; inhibition, % at 10 µM; AID 588499; multiplex microsphere protease substrate cleavage, flow cytometry; hit rate 0.17% among 360,000; further: plate controls were buffer without enzyme for full effect and enzyme alone for no effect
Anthrax LF prot: blocks Bacillus anthracis lethal factor protease; inhibition, % at 10 µM; P15917; multiplex microsphere protease cleavage assay, LF; hit rate 0.12% among 360,000; further: plate controls were buffer without enzyme for full effect and enzyme alone for no effect
Autofluor counter: flagged as autofluorescent in microsphere protease counterscreen; fluorescence intensity (no concentration beside the values); AID 624483; compound autofluorescence counterscreen, microsphere flow cytometry; hits give high values; hit rate 3.1% among 360,000; in the data active means fluorescence intensity above about 16000; inconclusive means no clear call, values can overlap the other calls
MazEF act: MazEF (E. coli) toxin RNase activation | FAM/BHQ RNA-DNA oligo cleavage fluorescence, 5 h | P0AE70 | activation, % at 20 µM | hit rate 0.32% among 350,000; in the data active means activation above about 50%
Target sequence (P0AE70 whole entry, looked up): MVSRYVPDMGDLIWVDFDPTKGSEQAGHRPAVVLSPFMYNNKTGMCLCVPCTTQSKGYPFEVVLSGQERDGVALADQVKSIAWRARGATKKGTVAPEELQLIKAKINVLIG
BoNT F protease: blocks Botulinum neurotoxin F light chain protease | inhibition, % at 10 µM | hit rate 0.22% among 360,000 | AID 588497 | Multiplex microsphere protease cleavage assay, flow cytometry; in the data active means inhibition above about 35%, passing the limit was not always enough; inconclusive means no clear call, values can overlap the other calls; further: plate controls were buffer without enzyme for full effect and enzyme alone for no effect
Starred values were filed as active, the others as inactive; u = inconclusive; x = not tested or not shown. Unless noted, no stated cut-off is given here; in the data, active means inhibition above about 30%; inconclusive means no clear call, values can overlap the other calls; inactive means below that.

SMILES	BoNT A protease	Anthrax LF prot	Autofluor counter	MazEF act	BoNT F protease
CCOC(=O)c1cc(C(=O)Nc2ccc(C)c(F)c2)nn1C	-3	-2	21479*	-4	-6
CCCCOC(=O)c1ccc(NC(=O)c2ccccc2OC)cc1	0	0	2532	-5	2
Cc1cc(C(=O)NCCCN2CCCC2=O)no1	u	-4	26454*	3	-12
O=C(CSc1ncn(-c2ccccc2)n1)NCc1ccccc1	u	0	23754*	2	-4
Cc1cc(N2CCCC2)c(F)cc1/C=C\[N+](=O)[O-]	62*	35*	9071	27	22
COC(=O)c1ccccc1NC(=S)N(Cc1ccc2c(c1)OCO2)Cc1cc2ccc(OC)cc2[nH]c1=O	-1	-2	2421	9	-9
CSc1nsc(SCC(=O)Nc2c(C)n(C)n(-c3ccccc3)c2=O)n1	2	1	20801*	1	1
O=C1CC(c2ccccc2)CC2=C1CN(C1CCCCC1)CN2 (configuration not stated)	-3	-7	23766*	1	-7
COc1cc(C(C(=O)NC2CCCCC2)N(Cc2cccs2)C(=O)Cc2c[nH]c3ccccc23)cc(OC)c1OC (configuration not stated)	-3	-2	23578*	-3	-4
COC(=O)COc1ccc2c(-c3ccc(OC)cc3)cc(=O)oc2c1	0	-1	2113	15	6
C=CCn1c(SCC(=O)Nc2ccccc2CC)nnc1-c1ccncc1	1	-6	23141*	8	0
N/C(=N\OC(=O)Cc1cccs1)c1ccccc1	2	-1	u	6	1
N#Cc1nc(-c2cccs2)oc1N1CCN(c2ccccc2)CC1	-3	-3	20556*	2	-5
COCc1nnc(NC(=O)c2ccc(NC(=O)C(C)C)cc2)s1	-2	-2	23228*	8	-3
CCS(=O)(=O)C(=C(Nc1ccc(OC)cc1)Nc1ccc(OC)cc1)S(=O)(=O)CC	-2	-7	22992*	1	-8
C[C@@H]1O[C@H](C2CCCC2)CC2=C1C(=O)OC(C)(C)O2	0	-6	5259	x	6
OCCC1CN(Cc2cccn2-c2ccccn2)CCN1C1CCCC1 (configuration not stated)	1	-2	3963	15	-2
CCOC(=O)C(=O)N(C)c1c(CC)nc2c(OCc3ccccc3C)cccn12	0	3	3501	x	1
CSc1ccccc1NC(=O)c1cc(-c2cccs2)on1	u	-1	24196*	-4	2
CCC(=NCCO)c1c(O)n(-c2ccc(Cl)cc2)c(=O)[nH]c1=O	-3	-6	23929*	3	-6
COc1ccc(CN2C(=O)c3ccccc3C2c2nnnn2-c2ccc3c(c2)OCCO3)cc1 (configuration not stated)	0	-3	4321	x	2
CCCOc1ccccc1NC(=O)/C=C/c1ccc(OC)c(S(=O)(=O)N2CCOCC2)c1	0	-6	4133	9	-10
O=C(O)CNC(=O)c1ccc(S(=O)(=O)N2CCOCC2)cc1	1	1	20309*	3	2
Cc1cc(NS(=O)(=O)c2ccc(NC(=O)Nc3ccc4c(c3)OCO4)cc2)no1	u	0	16204*	-8	-2
COc1cccc(CNC(=O)c2ccc(NS(=O)(=O)c3ccc4[nH]c(=O)[nH]c4c3)cc2)c1	5	-1	4770	7	-8
SMILES	BoNT A protease	Anthrax LF prot	Autofluor counter	MazEF act	BoNT F protease
CCCCC[C@@H](C)N1C[C@@H](COCc2ccccc2)Oc2cc(N3CCC[C@@H]3COC)ccc2S1(=O)=O	1	-1	5441	x	-7
CCOc1cccc(CNCCc2c(C)[nH]c3ccc(OC(F)(F)F)cc23)c1O	0	0	4230	52*	-66
O=S(=O)(/N=C(\Sc1ccccc1)c1ccccc1)c1ccc(Cl)cc1	-1	-5	12569	-5	-19
C=CCn1c(Cc2cccs2)nnc1SCC(=O)NC1CC1	-1	3	6185	6	3
Cc1cccc(NC(=O)C2CCCN(C(=O)Nc3ccccc3)C2)c1C (configuration not stated)	u	-1	22928*	-1	-4
CCOC(=O)N1CCC(NC(=O)c2cccn3c(=O)c4cc(Br)ccc4nc23)CC1	3	0	18434*	21	6
CC(C)n1cc(/C=C/c2cc[n+](C)cc2)c2ccccc21	-10	2	7713	69*	u
Cc1cc2nc(-c3cccc(Br)c3)c(Cc3ccccc3)n2c(C)c1Br	1	-2	6229	x	-9
COC(=O)c1ccc(NC(=O)Cc2ccccc2)cc1	0	12	9743	3	-3
COc1ccc(NC(=O)c2ccccc2SC)c(OC)c1	0	-5	3872	5	-2
